What all share (assay type): functional
For test [1], the system named is Plasmodium falciparum. In words: GSK_TCMDC: Inhibition of Plasmodium falciparum 3D7 in whole red blood cells, using parasite LDH activity as an index of growth. Test compounds present at 2uM.
Test [2] concerns Plasmodium falciparum. The experiment in a line: GSK_TCMDC: Inhibition of Plasmodium falciparum Dd2 in whole red blood cells, using parasite LDH activity as an index of growth. Test compounds present at 2uM.
Test [3] deals with HepG2. In words: GSK_TCMDC: Percent inhibition of human HepG2 cell line. Test compounds present at 10uM.

Experimental findings from ChEMBL document CHEMBL1157539, “Thousands of chemical starting points for antimalarial lead identification” (Nature, 2010) are described below.

As a reminder, the Inhibition is the percentage by which the read-out fell short of the control.

Take `Cl.Oc1ccc(-c2ccccc2)cc1CNC1CCCCC1`: the Inhibition in test [1] is 95%; in test [2], 100%; in test [3] it was 24%.
For `O=C(Nc1ccc(Br)cc1)N(CCN1CCOCC1)CC(O)COCc1ccc(F)cc1.O=C(O)C(F)(F)F` (centres undefined), the Inhibition in test [1] amounted to 90%; in test [2], 3%; in test [3], 5%.
As to `COc1cccc(C(=O)NCCc2cccc(Cl)c2)c1Oc1ccccc1`, the Inhibition in test [1] is 97%; in test [2], 90%; in test [3], 28%.
The matching figures for `Cn1cncc1CCN(Cc1ccc(-c2ccc(C(F)(F)F)cc2)cc1)C(=O)Cn1c(SCc2cccc(F)c2F)cc(=O)c2ccccc21`: 99%, 90% and 24%.
With `Fc1ccc2[nH]c(-c3ccc(-c4ccc(CNCc5ccccc5)cc4)cc3)nc2c1.O=C(O)C(F)(F)F`, the results for the Inhibition in test [1], in test [2] and in test [3] were 100%, 94% and 35%, respectively.
With `COc1ccc2ncn(-c3ccc(C(N)=O)c(OCc4ccccc4C(F)(F)F)c3)c2c1`, the Inhibition in test [1] stood at 98%; in test [2], 100%; in test [3], 18%.
For the compound `CCN(CC)CCCC(C)Nc1cc(C)nc2cc(Cl)ccc12` (centres undefined), the Inhibition in test [1] is 100%; in test [2] it was 7%; in test [3], 9%.
In the case of `COc1ccc2ccc(F)c(CC(=O)N3CCOC(CNCc4cccc(-c5ccsc5)n4)C3)c2n1` (centres undefined), the Inhibition in test [1] is 92%; in test [2] it was 1%; in test [3], 1%.
Consider `Clc1cc(Cl)c2c(c1)C(NCCCNc1nc3ccccc3[nH]1)CCO2` (centres undefined), for which the Inhibition in test [1] came out at 100%; in test [2], 31%; in test [3], 28%.
The matching figures for `CC(CNC1CCN(CCn2c(=O)ccc3ccc(F)cc32)CC1)c1ccccc1` (centres undefined): 85%, 4% and 0%.
The like results for `CCc1ccc(C2CCN(CCCCNC(=O)c3ccc(NC(=O)c4ccc(Cl)cc4)cc3)CC2)c(OCC(=O)OC)c1` were, in that order, 95%, 12% and 32%.
Consider `Cc1cc(N)c2cc(NC(=O)c3cccc(C(=O)Nc4ccc5nc(C)cc(N)c5c4)c3)ccc2n1.Cl`, for which the Inhibition in test [1] is given as 94%; in test [2], 92%; in test [3] it was 9%.
For the compound `Cc1ccoc1C(=O)Nc1ccc(-c2cccc(-c3nc4cccc(C)c4[nH]3)c2)cc1`, the Inhibition in test [1] turned out to be 95%; in test [2], 69%; in test [3], 15%.
For `Cl.O=c1cc(NCCCNCc2ccc(Cl)c(Cl)c2)[nH]c2ccc(C(F)(F)F)cc12`, the figures for the Inhibition in test [1], in test [2] and in test [3] were 100%, 68% and 10%, respectively.
As to `O=C(NCc1cccc(CN2CCOCC2)c1)c1cc(Br)cc(N2CCN(c3ccncc3)CC2)c1.O=C(O)C(F)(F)F`, the figures for the Inhibition in test [1], in test [2] and in test [3] were 99%, 29% and 25%, respectively.
Consider `CC(C)(C)c1ccc(NC(=O)c2cccc(CN3CCCN(Cc4cccc(C#N)c4)CC3)c2)cc1.O=C(O)C(F)(F)F`, for which the figures for the Inhibition in test [1], in test [2] and in test [3] were 97%, 12% and 39%, respectively.
For the compound `CNc1ccc(CNCc2cccc(-c3ccc(-c4nc5cccc(C)c5[nH]4)s3)c2)cc1.O=C(O)C(F)(F)F`, the values for the Inhibition in test [1], in test [2] and in test [3] were 100%, 88% and 23%, respectively.
Regarding `O=C(O)C[C@H](NC(=O)c1cc(-c2ccc3c(c2)OCO3)no1)C(=O)O.O=C(O)C[C@H](NC(=O)c1conc1-c1ccc2c(c1)OCO2)C(=O)O`, the values for the Inhibition in test [1], in test [2] and in test [3] were 98%, 0% and 0%, respectively.
As for `N#Cc1ccc(N2CCN(Cc3ccc(-c4ccc(-c5nc6cc(C(F)(F)F)ccc6[nH]5)s4)cc3)CC2)nc1.O=C(O)C(F)(F)F`, the values for the Inhibition in test [1], in test [2] and in test [3] were 100%, 73% and 13%, respectively.
Regarding `CC(C)CCOc1ccc(NC(=O)c2cccs2)cc1`, the Inhibition in test [1] came to 95%; in test [2], 95%; in test [3] it was 11%.
In the case of `COc1cc(OC)c(NC(=O)COc2ccc(C)cc2)cc1Cl`, the Inhibition is listed as 86% in test [1], 90% in test [2] and 0% in test [3].
The like results for `CC(=O)c1nccc(C)c1N` were, in that order, 92%, 0% and 10%.
With `CC[C@H](C)CNC(=O)c1cccc(-c2cccc(CNCC3CNCCCO3)c2)n1.O=C(O)C(F)(F)F` (some centres undefined), the Inhibition in test [1] is reported as 91%; in test [2], 54%; in test [3], 15%.
As for `COc1cc(-c2nc(-c3ccncc3)c(-c3ccc4c(c3)CCC4=NO)[nH]2)ccc1OCCN1CCCCC1.Cl`, the Inhibition amounted to 100% in test [1], 80% in test [2] and 75% in test [3].
As for `Br.C=CCc1cccc(OC)c1OCCCON1C(=N)N=C(N)NC1(C)C`, the Inhibition stood at 94% in test [1], 95% in test [2] and 58% in test [3].
Consider `COc1ccc2nccc([C@@H](O)CN3CCC(NC(=O)C(c4cc5ccccc5o4)N4CCN(c5ccc(F)cc5)CC4)CC3)c2c1` (some centres undefined), for which the Inhibition in test [1] came out at 100%; in test [2], 98%; in test [3] it was 15%.
For the compound `Cc1cc(CN2CCC(N3CC(c4ccccc4)(c4ccccc4)OC3=O)C2)ccc1O` (centres undefined), the Inhibition worked out at 96% in test [1], 68% in test [2] and 0% in test [3].
Regarding `COc1ccc2[nH]c(C)cc(=NN=Cc3ccccc3Cl)c2c1`, the Inhibition is reported as 100% in test [1], 100% in test [2] and 0% in test [3].
